This is an account of results in PubChem BioAssay (Tox21).

Test [1] can be described thus: Nuclear factor erythroid 2-related factor 2/antioxidant responsive element (Nrf2/ARE) small molecule agonists: qHTS cell viability counter screen in human keratinocytes (AID 1919968; active = well fitted curve in the direction sought with a large enough effect in the repeat runs; an effect the other way counts as inactive or inconclusive; also: nearly all actives have a fitted effect of over 55% in size). In a few lines: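 Parallel cytotoxicity read: KeratinoSens HaCaT cells, compound treatment 23 h, viability by CellTiter-Fluor fluorescence 1 h post-reagent.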
Test [2] can be described thus: Nuclear factor erythroid 2-related factor 2/antioxidant responsive element (Nrf2/ARE) small molecule agonists: luciferase reporter gene qHTS assay in human keratinocytes (AID 1919969). Also: nearly all actives have a fitted effect of over 35% in size. On the technique in general: A reporter such as luciferase makes a cellular process visible.
Test [3] has as its target Gonadotropin-releasing hormone receptor (Homo sapiens) (UniProt P30968). The test can be described thus: Human gonadotropin-releasing hormone receptor (GnRHR) small molecule agonists, calcium flux assay in GnRHR-HEK293 cells (AID 1920063). Also: nearly all actives have a fitted effect of over 35% in size. Put shortly:
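Calcium flux, agonist mode, human GnRHR stably integrated in HEK293; dye 1 h at 37 C before compound; Ex/Em=480/540 kinetic read, 3 min; 15 concentrations, triplicate.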
(A change in cytosolic calcium serves as a functional read-out for many receptors and channels.)

The target in test [4] is KiSS-1 receptor (Homo sapiens) (UniProt Q969F8). The test can be described thus: Human kisspeptin (KISS1R) small molecule agonists, calcium flux assay in KISS1R-HEK293 cells (AID 1920064; active = well fitted curve in the direction sought with a large enough effect in the repeat runs; an effect the other way counts as inactive or inconclusive). Put shortly: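 Triplicate 15-concentration series were applied to dye-loaded human KISS1R HEK293 cells, and agonist-evoked calcium fluorescence was captured for 3 min.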
KiSS-1 receptor (Homo sapiens), sequence (Q969F8 whole entry, looked up): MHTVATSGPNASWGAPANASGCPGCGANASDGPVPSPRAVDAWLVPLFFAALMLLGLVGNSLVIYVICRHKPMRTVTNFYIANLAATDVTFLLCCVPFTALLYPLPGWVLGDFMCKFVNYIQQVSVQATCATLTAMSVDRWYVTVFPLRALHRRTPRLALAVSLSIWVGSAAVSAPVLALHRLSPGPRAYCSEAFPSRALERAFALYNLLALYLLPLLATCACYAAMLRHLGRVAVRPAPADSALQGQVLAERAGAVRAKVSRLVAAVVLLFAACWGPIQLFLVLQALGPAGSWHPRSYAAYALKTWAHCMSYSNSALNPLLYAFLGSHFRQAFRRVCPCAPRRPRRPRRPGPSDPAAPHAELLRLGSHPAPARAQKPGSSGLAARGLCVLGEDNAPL
The nature of test [5]: G protein-coupled receptor (GPCR) small molecule agonists, calcium flux assay: HEK293 wild type cell line counter screen (AID 1920065). Put shortly: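 Non-specific calcium responders were flagged by adding DMSO-dissolved compounds to dye-loaded cells and reading 480/540 nm fluorescence each second for 3 min; ATP served as positive control.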
Test [6] in a line: p53 small molecule agonists, cell-based qHTS assay with rat liver microsomes (AID 1963578). In a few lines: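 Compound in DMSO added to p53RE-bla cells 5 h post-plating; rat microsomes/NADPH 0.5 mg/mL final; 16 h, 37 C; LiveBLAzer 2 h RT.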
In general terms: Quantitative high-throughput screening tests each substance at several concentrations.

Test [7] can be described thus: p53 small molecule agonists, cell-based qHTS assay with human liver microsomes: qHTS cell viability counter screen (AID 1963579). Also: nearly all actives have a fitted effect of over 45% in size. In a few lines: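 HLM-supplemented (0.5 mg/mL final) and NADPH-supplemented (0.5 mg/mL final) p53RE-bla cultures, 4,000 cells per well, were dosed with compounds in DMSO for 16 h at 37 C; luminescent ATP detection (CellTiter-Glo, 30 min, room temperature) quantified surviving cells.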

Test [8] is described as follows: p53 small molecule agonists, cell-based qHTS assay with rat liver microsomes: qHTS cell viability counter screen (AID 1963580). Also: nearly all actives have a fitted effect of over 45% in size. In a few lines: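 After the beta-lactamase ratio was read, CellTiter-Glo was added to the same wells and luminescence measured at 30 min; cells had been treated 16 h at 37 C with compounds, rat liver microsomes and NADPH (0.5 mg/mL final each).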

The nature of test [9]: p53 small molecule agonists, cell-based qHTS assay: qHTS cell viability counter screen (AID 1963581). Also: nearly all actives have a fitted effect of over 45% in size. Put shortly: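 Multiplexed with the reporter read, a CellTiter-Glo step (30 min, room temperature) gauges ATP-based viability of HCT-116 p53RE-bla cells after 16 h compound incubation at 37 C.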
The nature of test [10]: p53 small molecule agonists, cell-based qHTS assay (AID 1963582; active = well fitted activation curve with a large enough effect in the signal ratio in the repeat runs, not every such curve was filed as active; the % refers to the signal ratio). In a few lines:
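Beta-lactamase reporter cells (p53RE-bla) treated with compounds for 16 h at 37 C; FRET substrate, 2 h, room temperature; fluorescence intensity.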

In test [11] the target is 5-hydroxytryptamine receptor 2A (Homo sapiens) (UniProt P28223). Briefly: 5-hydroxytryptamine receptor 2A (HTR2A) small molecule antagonists, cell-based qHTS assay (AID 1963586). Also: nearly all actives have a fitted effect of over 45% in size. Also: potency is read from the fitted curve at half-maximal effect. In a few lines:
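CHO cells stably expressing human HTR2A were plated for 18 h at 37 C, then loaded with calcium dye for 1 h. Compounds were preincubated 5 min at room temperature before DOI (4 nM solution) was added. Kinetic fluorescence was read for 3 min.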

Test [12] has the same target. Briefly: 5-hydroxytryptamine receptor 2A (HTR2A) small molecule agonists, cell-based qHTS assay (AID 1963587). Also: nearly all actives have a fitted effect of over 30% in size. Also: potency is read from the fitted curve at half-maximal effect. Put shortly:
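CHO cells stably expressing human HTR2A, plated 18 h, loaded with calcium dye 1 h at 37 C. Agonist mode: compounds added and intracellular calcium fluorescence recorded kinetically for 2 min at 1 sec intervals.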

Test [13] concerns the target Muscarinic acetylcholine receptor M1 (Homo sapiens) (UniProt P11229). The test can be described thus: Cholinergic receptor muscarinic 1 (CHRM1) small molecule antagonists, cell-based qHTS assay (AID 1963588). Also: nearly all actives have a fitted effect of over 40% in size. Also: potency is read from the fitted curve at half-maximal effect. In a few lines: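 Compounds were tested at 15 concentrations in three independent runs. Dye-loaded CHRM1-CHO cells were exposed 5 min at room temperature before stimulation by acetylcholine added at 50nM. Intracellular calcium was read kinetically on FDSS for 3 min.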

Test [14] has the same target. The test can be described thus: Cholinergic receptor muscarinic 1 (CHRM1) small molecule agonists, cell-based qHTS assay (AID 1963589). Also: nearly all actives have a fitted effect of over 35% in size. Put shortly:
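qHTS, 15-point titration, 3 independent runs: compounds pin-transferred onto dye-loaded CHRM1-CHO cells (human M1), calcium fluorescence followed every second to detect agonism.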

The nature of test [15]: cAMP Responsive Elements (CRE) small molecule agonists, cell-based qHTS assay (AID 1963590). Put shortly: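 Quantitative HTS for CRE agonists: HEK 293T CRE-bla cells, overnight plating, 3 h compound incubation at 37 C/5% CO2, then 2 h room-temperature LiveBLAzer B/G FRET substrate loading.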
Test [16] can be described thus: cAMP Responsive Elements (CRE) small molecule antagonists, cell-based qHTS assay (AID 1963591; active = well fitted inhibition curve with a large enough effect in the signal ratio in the repeat runs, not every such curve was filed as active; the % refers to the signal ratio). In a few lines:
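Fluorescence intensity from cleaved LiveBLAzer B/G substrate (2 h, room temperature) quantified CRE-bla activity in HEK 293T cells exposed 3 h to compound with 0.25 uM final NKH477.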

In test [17] the target is Beta-2 adrenergic receptor (Homo sapiens) (UniProt P07550). The test can be described thus: Adrenergic beta2 receptor (ADRB2) small molecule antagonists, cell-based qHTS assay (AID 1963592). Also: series mostly up to about 92 µM; nearly all actives have a fitted effect of over 50% in size. In a few lines:
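Assay format: CHO-ADRB2 cells, 18-20hr seeding at 37C/5% CO2, then compound plus 1nM isoproterenol agonist mix for 0.5hr RT. Homogeneous time-resolved fluorescence cAMP detection after 1hr, expressed as 665/615 nm ratio.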

Test [18] deals with D(2) dopamine receptor (Homo sapiens) (UniProt P14416). Briefly: Dopamine D2 receptor (DRD2) small molecule agonists, cell-based qHTS assay (AID 1963594). Also: nearly all actives have a fitted effect of over 35% in size. Put shortly: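 HEK293 cells stably expressing human DRD2, pre-treated with PDE inhibitor Ro20-1724 (0.1 mM final) and compound 10 min at room temperature, then stimulated with NKH477 (200nM […]) for 30 min. cAMP read by HTRF (665/620 nm).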
D(2) dopamine receptor (Homo sapiens), sequence (P14416 whole entry, looked up): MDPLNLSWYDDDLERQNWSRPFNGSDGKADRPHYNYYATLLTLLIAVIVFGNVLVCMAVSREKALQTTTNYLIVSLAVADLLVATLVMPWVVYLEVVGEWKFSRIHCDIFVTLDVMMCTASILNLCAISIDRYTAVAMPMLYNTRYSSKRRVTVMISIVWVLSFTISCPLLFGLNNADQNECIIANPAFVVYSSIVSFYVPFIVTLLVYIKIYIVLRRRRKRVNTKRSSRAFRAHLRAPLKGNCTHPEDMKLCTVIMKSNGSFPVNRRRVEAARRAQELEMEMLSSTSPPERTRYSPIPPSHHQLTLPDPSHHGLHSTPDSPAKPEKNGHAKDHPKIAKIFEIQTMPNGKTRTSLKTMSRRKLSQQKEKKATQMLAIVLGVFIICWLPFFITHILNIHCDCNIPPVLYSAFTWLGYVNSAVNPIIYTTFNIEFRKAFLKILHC

The target is the same in test [19]. Briefly: Dopamine D2 receptor (DRD2) small molecule antagonists, cell-based qHTS assay (AID 1963595; active = well fitted inhibition curve with a large enough effect in the signal ratio in the repeat runs, with a control signal flat; the % refers to the signal ratio). Put shortly: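 Cells were plated and grown for 24 h at 37 °C. Ro20-1724 (0.1 mM final) went in first, then compound for 10 min. NKH477 (200 nM) with quinpirole (12 nM) followed for 30 min at RT, then HTRF detection reagents for 1 h.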
Test [20] is described as follows: p53 small molecule agonists, cell-based qHTS assay with human liver microsomes (AID 1963577).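 Also: p53 response element beta-lactamase reporter cells with liver microsomes plus NADPH.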 Put shortly: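 Reporter activation was measured by LiveBLAzer fluorescence intensity in p53RE-bla cells, which had been exposed to compounds for 16 h at 37 C alongside 0.5 mg/mL human liver microsomes and 0.5 mg/mL NADPH (final concentrations).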

Values without a mark were called inactive. Results filed as inconclusive are left out. Calls of active or inactive are those of the source. Unless noted, calls follow the shape of the full dose curve.
% is scaled to controls: 0 for no effect and ±100 for the full control effect.

Muscarinic acetylcholine receptor M1 (Homo sapiens), sequence (P11229 whole entry, looked up): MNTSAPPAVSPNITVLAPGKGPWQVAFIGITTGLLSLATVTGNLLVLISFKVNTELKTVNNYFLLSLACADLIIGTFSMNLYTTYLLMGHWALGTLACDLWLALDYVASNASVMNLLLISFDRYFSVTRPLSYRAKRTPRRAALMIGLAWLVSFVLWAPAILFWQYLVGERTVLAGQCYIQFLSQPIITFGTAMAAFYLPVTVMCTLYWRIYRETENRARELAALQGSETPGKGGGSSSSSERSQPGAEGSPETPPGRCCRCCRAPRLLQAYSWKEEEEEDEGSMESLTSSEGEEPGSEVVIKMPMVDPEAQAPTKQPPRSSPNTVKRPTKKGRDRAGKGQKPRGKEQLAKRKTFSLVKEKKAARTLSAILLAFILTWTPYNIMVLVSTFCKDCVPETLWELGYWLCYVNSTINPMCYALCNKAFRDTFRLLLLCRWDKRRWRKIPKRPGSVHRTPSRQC
Beta-2 adrenergic receptor (Homo sapiens), sequence (P07550 whole entry, looked up): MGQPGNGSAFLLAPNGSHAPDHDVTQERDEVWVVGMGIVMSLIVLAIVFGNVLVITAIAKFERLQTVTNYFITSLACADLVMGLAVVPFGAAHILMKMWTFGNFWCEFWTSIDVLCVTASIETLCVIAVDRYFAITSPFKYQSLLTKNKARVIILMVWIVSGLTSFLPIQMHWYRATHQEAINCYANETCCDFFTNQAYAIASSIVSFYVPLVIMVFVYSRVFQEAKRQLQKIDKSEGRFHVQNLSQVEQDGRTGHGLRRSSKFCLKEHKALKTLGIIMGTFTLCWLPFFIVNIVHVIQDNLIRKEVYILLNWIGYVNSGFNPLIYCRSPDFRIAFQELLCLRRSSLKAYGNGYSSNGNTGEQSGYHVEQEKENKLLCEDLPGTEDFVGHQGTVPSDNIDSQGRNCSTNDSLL
Gonadotropin-releasing hormone receptor (Homo sapiens), sequence (P30968 whole entry, looked up): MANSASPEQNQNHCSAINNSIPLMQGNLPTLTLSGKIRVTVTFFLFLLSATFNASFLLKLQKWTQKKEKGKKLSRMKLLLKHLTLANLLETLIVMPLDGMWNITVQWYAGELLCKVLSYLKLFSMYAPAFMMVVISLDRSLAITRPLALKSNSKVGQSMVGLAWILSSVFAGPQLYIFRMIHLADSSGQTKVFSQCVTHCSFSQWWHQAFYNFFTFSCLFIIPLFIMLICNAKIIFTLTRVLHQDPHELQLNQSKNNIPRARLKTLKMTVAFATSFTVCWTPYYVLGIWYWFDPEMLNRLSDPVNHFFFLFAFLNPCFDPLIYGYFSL
5-hydroxytryptamine receptor 2A (Homo sapiens), sequence (P28223 whole entry, looked up): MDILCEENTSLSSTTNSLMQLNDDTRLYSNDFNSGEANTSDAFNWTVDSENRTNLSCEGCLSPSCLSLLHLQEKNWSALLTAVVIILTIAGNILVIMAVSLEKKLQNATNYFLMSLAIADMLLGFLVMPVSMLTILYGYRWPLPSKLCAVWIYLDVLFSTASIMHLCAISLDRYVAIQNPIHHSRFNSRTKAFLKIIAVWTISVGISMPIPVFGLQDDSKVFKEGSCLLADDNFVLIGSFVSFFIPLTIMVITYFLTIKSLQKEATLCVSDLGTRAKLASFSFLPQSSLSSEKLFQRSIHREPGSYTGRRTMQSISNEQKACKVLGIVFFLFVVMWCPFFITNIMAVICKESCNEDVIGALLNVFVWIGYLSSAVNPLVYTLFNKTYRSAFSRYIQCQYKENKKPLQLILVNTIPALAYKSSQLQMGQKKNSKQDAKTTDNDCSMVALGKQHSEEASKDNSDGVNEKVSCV

On to `Brc1ccccn1`, for which the Potency entry in [1], in test [2], in [3], in test [6], in test [7] and in test [8] was “inactive” throughout. For the same molecule, the Potency entry in test [9], in [10], in test [11], in [12], in test [13] and in [14] was “inactive” each time. For the same molecule, the Potency entry in test [15], in test [16], in test [17], in test [18] and in [19] was “inactive” in each case. For the same molecule, the result in [4] and in test [5] was inactive.

On to `CCCCCCCCCI`, for which the Potency entry in test [1], in test [2], in [3], in test [6], in [7] and in test [8] was “inactive” throughout. The Potency result in [9], in test [10], in test [11], in test [12], in [14] and in [15] was “inactive” in each case. The Potency entry in test [16], in test [17], in [18] and in test [19] was “inactive” throughout. The outcome in test [4] and in [5] was inactive. Further, the Potency in test [13] is 8.55 µM (active).

Take `C=CC(=C)CC/C=C(\C)CCC=C(C)C`: the activity change, negative = cytotoxicity in test [1] was -0.584% [at 19 µM]; in [9], 2.84% [at 13.5 µM]. For the same molecule, the activity, positive = activation in test [2] is 7.55% [at 19 µM]. Also, in [3], the activity change is 1.61% [at 11.8 µM, stronger effect = higher value]. The activation in test [4] was 5.69% [at 15.8 µM]; in test [5], -1.2% [at 11.8 µM]; in [20], -0.261% [at 13.5 µM]; in test [12], 6.61% [at 15.9 µM]; in test [14], -0.116% [at 15.8 µM]; in test [15] it was 0.237% [at 19 µM]. In addition, the activation in test [18] was -0.761% [at 19 µM]. For the same molecule, the figures for the activity, negative = inhibition in [11] and in test [13] were 22.2% [at 12.7 µM] and -6.65% [at 12.6 µM], respectively. Moreover, the activity change, negative = inhibition was 1.53% [at 18.9 µM] in test [16], 10.9% [at 19 µM] in test [17] and -0.805% [at 18.9 µM] in test [19].

For the molecule `N#CCc1ccccc1[N+](=O)[O-]`, the Potency result in test [1], in test [2], in [3], in [6], in test [7] and in test [8] was “inactive” each time. Also, the Potency entry in test [9], in [10], in test [11], in [12], in [13] and in test [14] was “inactive” throughout. Besides, the Potency result in test [15], in test [16], in [17], in test [18] and in test [19] was “inactive” in each case. Also, the result in test [4] and in test [5] was inactive.

As for `CN1CCC[C@@H]1Cc1c[nH]c2ccc(CCS(=O)(=O)c3ccccc3)cc12`, the Potency entry in test [1], in test [2], in test [3], in [20], in test [8] and in test [10] was “inactive” throughout. Also, the Potency entry in [13], in test [14], in [15], in test [16], in [17] and in test [18] was “inactive” each time. The Potency result in test [19] was “inactive”. Besides, the result in test [4] and in test [5] was inactive. Further, the Potency in test [11] is 0.365 µM (active); in test [12], 0.107 µM (active).

On to `Cc1c(F)cc2c(=O)c(C(=O)O)cn3c2c1CCC3C` (stereo not drawn), for which the Potency entry in [1], in [2], in test [3], in [20], in test [8] and in test [9] was “inactive” throughout. For the same molecule, the Potency result in [10], in test [11], in test [12], in test [13], in test [14] and in [18] was “inactive” each time. The outcome in test [4] and in [5] was inactive.

For `C[C@@H]1CN(c2c(F)c(N)c3c(=O)c(C(=O)O)cn(C4CC4)c3c2F)C[C@H](C)N1`, the activity change, negative = cytotoxicity is 1.83% [at 19 µM] in test [1], 3.67% [at 13.5 µM] in test [8] and 5.52% [at 13.5 µM] in test [9]. For the same molecule, in test [2], the activity, positive = activation was -7.44% [at 19 µM]. The activity change in test [3] is 0.726% [at 11.8 µM, stronger effect = higher value]. The activation is -1.07% [at 15.8 µM] in [4]; -0.768% [at 11.8 µM] in test [5]; -0.339% [at 13.5 µM] in test [20]; -0.164% [at 13.5 µM] in test [10]; -1.16% [at 19 µM] in test [15]; -2.73% [at 19 µM] in test [18]. Besides, the activity change, negative = inhibition in test [16] was -4.06% [at 18.9 µM]; in test [17] it was 8.12% [at 19 µM]; in test [19], 0.614% [at 18.9 µM].
